The supplement of paper PMC4962491
± gives the standard deviation of the averaged measurements. In all, about 1,600 compounds were measured (“mitochondrial oxygen consumption rate normalised to cell number, Z score over the library”: median about 0.065, lowest 2% from about -2.2 on). This excerpt belongs to a sample that is enriched for the lowest values.

The compounds below were run on FaDu (assay: mitochondrial oxygen consumption rate normalised to cell number, Z score over the library; higher = higher oxygen consumption (negative = OCR reduction)). Conditions: treatment time 24 h; assay medium: 5 mM galactose, 5 mM pyruvate, 4 mM glutamine; 10 µM.
Experimental: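 Primary screen: FaDu cells were incubated 24 h with Pharmakon 1600 / TDI oncology set compounds at 2 or 10 uM. Mitochondrial-specific OCR (basal minus 2 uM antimycin A) was measured on a Seahorse XF96 in assay medium with 5 mM galactose, 5 mM pyruvate and 4 mM glutamine, then corrected for Hoechst cell number and expressed as a Z score […]. Compounds that cut cell number by >66% were excluded. Two repeats.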

Compound	mitochondrial oxygen consumption rate normalised
CO[C@H](C(=O)[C@@H](O)[C@@H](C)O)[C@@H]1Cc2cc3cc(O[C@H]4C[C@@H](O[C@@H]5C[C@@H](O)[C@H](O)[C@@H](C)O5)[C@H](O)[C@@H](C)O4)c(C)c(O)c3c(O)c2C(=O)[C@H]1O[C@H]1C[C@@H](O[C@@H]2C[C@@H](O)[C@@H](O[C@@H]3C[C@](C)(O)[C@H](O)[C@@H](C)O3)[C@@H](C)O2)[C@H](O)[C@@H](C)O1	-3.768 ± 0.0062
CC1CC2C3CCC4=CC(=O)C=CC4(C)C3(F)C(O)CC2(C)C1C(=O)CO (stereo unspecified)	0.242 ± 0.014
CC(C)CCCC(C)NC(C)C (stereo unspecified)	0.505 ± 0.85
CNC(=O)c1c(I)c(NC(C)=O)c(I)c(C(=O)O)c1I	-0.0805 ± 0.4
CN1CCCN=C1/C=C/c1cccc(O)c1	0.441 ± 0.03
CCOc1ccc(S(=O)(=O)O)c2cccnc12	0.206 ± 0.45
CC(C)(C)CC(C)(C)c1cc(Cc2cc(C(C)(C)CC(C)(C)C)cc(-n3nc4ccccc4n3)c2O)c(O)c(-n2nc3ccccc3n2)c1	0.425 ± 0.54
O=C1c2ccccc2C(=O)C1c1ccccc1	-1.52 ± 0.92
NC[C@H]1O[C@H](O[C@H]2[C@H](O[C@@H]3O[C@H](CO)[C@@H](O)[C@H]3O)[C@@H](O)[C@H](N)C[C@@H]2N)[C@H](N)[C@@H](O)[C@@H]1O	0.994 ± 0.3
CCCCC(CC)COC(=O)C=Cc1ccc(OC)cc1 (stereo unspecified)	0.103 ± 0.58
CC(COc1ccccc1)NC(C)C(O)c1ccc(O)cc1 (stereo unspecified)	0.554 ± 0.81
CCCCCCCCNC(C)C(O)c1ccc(SC(C)C)cc1 (stereo unspecified)	-3.24 ± 0.087
CC(NCCc1ccc(O)cc1)C(O)c1ccc(O)cc1 (stereo unspecified)	-0.342 ± 0.3
CCCCC(CC)COC(=O)c1ccccc1O (stereo unspecified)	0.409 ± 0.072
Clc1ccc(COC(Cn2ccnc2)c2ccc(Cl)cc2Cl)c(Cl)c1 (stereo unspecified)	-0.399 ± 0.35
Clc1ccc(COC(Cn2ccnc2)c2ccc(Cl)cc2Cl)cc1 (stereo unspecified)	-2.19 ± 0.39
C=CCOC(Cn1ccnc1)c1ccc(Cl)cc1Cl (stereo unspecified)	-0.834 ± 0.055
NC(=O)[C@@H]1CCCN1C(=O)[C@H](Cc1c[nH]cn1)NC(=O)[C@@H]1CCC(=O)N1	-1.1 ± 0.47
CC(C)CC(N)=O	0.337 ± 0.48
O=C([O-])/C=C/C(=O)[O-].[Fe+2]	-0.129 ± 0.31
CC(=O)Oc1cccc(O)c1	0.689 ± 0.62
CC(O)C(=O)O.N (stereo unspecified)	0.0377 ± 0.64
Nc1ccn([C@@H]2O[C@H](CO)[C@@H](O)[C@@H]2O)c(=O)n1	0.901 ± 0.043

Compound	mitochondrial oxygen consumption rate normalised
Nc1ncn([C@@H]2O[C@H](CO)[C@@H](O)[C@H]2O)c(=O)n1	-2.25 ± 0.072
Nc1ncn([C@@H]2O[C@H](CO)[C@@H](O)[C@H]2O)c(=O)n1 [Azacitidine]	0.38 ± 0.39
Nc1ncn([C@H]2C[C@H](O)[C@@H](CO)O2)c(=O)n1 [Decitabine]	0.0464 ± 0.58
Nc1ccn([C@@H]2O[C@H](CO)[C@@H](O)[C@@H]2O)c(=O)n1 [Cytarabine;  Ara-C]	1.36 ± 0.84
Nc1nc2[nH]cnc2c(=S)[nH]1 [Thioguanine]	0.0465 ± 0.27
S=c1[nH]cnc2nc[nH]c12	-1.7 ± 0.17
Nc1nc2[nH]cnc2c(=S)[nH]1	-2.58 ± 0.18
CN1CCN(c2cc3c(cc2F)c(=O)c(C(=O)O)cn3-c2ccc(F)cc2)CC1	-0.0696 ± 0.52
CCCCCCCCCCCCCCCCOP(=O)([O-])OCC[N+](C)(C)C	-1.18 ± 0.45
CCC(=O)NCC[C@@H]1CCc2ccc3c(c21)CCO3	-0.125 ± 0.067
CCN(CC)CCNC(=O)c1c(C)[nH]c(/C=C2\C(=O)Nc3ccc(F)cc32)c1C [Sunitinib Malate]	-0.335 ± 0.17
CCCCCCCCCCOc1cc2c(O)c(C(=O)OCC)cnc2cc1OCC	-0.591 ± 0.88
Cc1cc2nc3ccc(N(C)C)cc3[s+]c2cc1N	-0.959 ± 0.51
CN(C)CCC=C1c2ccccc2COc2ccccc21	0.0965 ± 0.76
CC(=O)Oc1cc(C(C)C)c(OCCN(C)C)cc1C	-0.219 ± 0.18
O=C1CC[C@@H](C(=O)O)N1	0.186 ± 1.2
O=C1[C@H](CC[C@H](O)c2ccc(F)cc2)[C@@H](c2ccc(O)cc2)N1c1ccc(F)cc1	-0.13 ± 0.35
COc1ccc2c(c1OC)C(=O)O[C@@H]2[C@H]1c2c(cc3c(c2OC)OCO3)CCN1C	0.129 ± 0.48
COc1ccc2cc3[n+](cc2c1OC)CCc1cc2c(cc1-3)OCO2	-5.87 ± 0.012
CC[C@H]1OC(=O)[C@H](C)C(=O)[C@H](C)[C@@H](O[C@@H]2O[C@H](C)C[C@H](N(C)C)[C@H]2O)[C@](C)(OC)C[C@@H](C)C(=O)[C@H](C)[C@H]2N(CCCCn3cnc(-c4cccnc4)c3)C(=O)O[C@]12C	-0.0307 ± 0.49
NC(=O)NS(=O)(=O)c1ccc(N)cc1	0.826 ± 1.4
Cc1cc(-c2ccc(/N=N/c3ccc4c(S(=O)(=O)O)cc(S(=O)(=O)O)c(N)c4c3O)c(C)c2)ccc1/N=N/c1ccc2c(S(=O)(=O)O)cc(S(=O)(=O)O)c(N)c2c1O	1.24 ± 1
Cc1cc(=O)oc2cc(O)ccc12	0.758 ± 0.23
